Compounds with a hit are over-represented: about 3% of the library has one in this group of screens.
KDM5B inhibitor: Primary screen for KDM5B Histone Demethylases FDH-coupled qHTS. Potency, µM (top dose mostly 57.7 µM), actives largely listed as inhibitors. KDM5B demethylase, FDH-coupled NADH fluorescence (FDH is formaldehyde dehydrogenase). actives 2.6% (n = 220,000). AID 1347165, 2019. Lysine-specific demethylase 5B (Homo sapiens), Q9UGL1; note: nearly all actives have a fitted effect of over 70% in size
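Compound dilutions met 200 nM (final) KDM5BΔAP for 10 min at room temperature before substrate addition. The substrate mix held 12.5 µM H3K4me3 with cofactors 25 µM α-ketoglutarate and 50 µM Fe²⁺. NADH signal gain over 30 min defined activity.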
SNCA expr inhib: Primary qHTS assay for inhibitors of alpha-synuclein gene (SNCA) expression | AID 1671194, 2021 | HEK-293 SNCA-luciferase knock-in, luminescence, 24 h | actives 0.17% (n = 140,000) | Potency, µM (titrated, usually from 57.2 µM), hits mostly inhibitors; note: nearly all actives have a fitted effect of over 45% in size
HEK293 viab: GF-AFC viability counterscreen for inhibitors of alpha-synuclein gene (SNCA) expression | HEK-293-SNCA-luc viability, GF-AFC fluorescence, 24 h | Potency, µM (top dose mostly 57.1 µM), hits mostly cytotoxic | actives 0.12% (n = 150,000) | AID 1671193, 2021; note: nearly all actives have a fitted effect of over 30% in size
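Cytotoxicity counterscreen: after 24 h compound treatment of genome-edited SNCA-luciferase HEK-293 cells, live-cell protease substrate GF-AFC read by fluorescence after 30 min; activity scaled between DMSO (0%) and medium-only (-100%), curves Hill-fitted.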
IP6K1 inhibitor: Primary qHTS assay for small molecule inhibitors of Inositol hexaphosphate kinase 1 (IP6K1) | activity change, % (series mostly up to about 58 µM) | IP6K1 kinase, ADP-Glo luminescence, 2 h; hits give low values | actives 0.81% (n = 140,000) | Inositol hexakisphosphate kinase 1 (Homo sapiens), Q92551 | AID 1645851, 2021; in the data active = activity change below about -25%
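ADP-Glo luminescence measures ADP made by human IP6K1 during a 2 h RT reaction with ATP/IP6 (mix at 1.3 mM/130 uM); top library doses 57.5 and 19.1 uM final.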
Numbers stand for hits; i = inactive; ? = inconclusive; nt = not tested or not shown. Unless noted, calls come from the whole dose curve; as a rule, active = well fitted curve in the direction sought with a large enough effect; inconclusive = small, poorly fitted or top-dose-only effect, or another doubt; inactive = no such curve, though single readings can be large; an effect the other way counts as inactive or inconclusive.

SMILES	KDM5B inhibitor	SNCA expr inhib	HEK293 viab	IP6K1 inhibitor
CN(C)c1ccc(CN2CCNc3cc(Nc4ccccc4)ncc3C2)cc1	40µM	i	?	i
Cc1ccc2c(n1)N(C)[C@H](CO)CCN(CC1CCCCC1)C2	35µM	i	i	i
OCCC1CN(c2ccc(-c3nc(CCCc4ccccc4)no3)cn2)CCO1 (stereo not drawn)	20µM	i	i	i
O=C(OCc1ccc(F)cc1Br)c1ccc(CN2CCCC2=O)cc1	i	nt	nt	nt
COC(=O)CC1C(=O)NCCN1S(=O)(=O)c1ccc(Br)cc1 (stereo not drawn)	i	nt	nt	nt
COc1ccc(OC)c(NC(=O)C(C)OC(=O)c2cccnc2)c1 (stereo not drawn)	i	nt	nt	nt
CC(C)(C)Nc1nc2cc(Cl)c(Cl)cc2nc1S(C)(=O)=O	nt	nt	15µM	i
O=C1NCCN2CC3(CCN(C(=O)Nc4ccc5c(c4)OCCO5)CC3)CC12 (stereo not drawn)	25µM	i	i	i
CCOc1cc2c(cn1)NCCN(Cc1ccccc1O)C2	35µM	i	i	i
C#CCNC(=O)c1cc(-c2ccc(Cl)nc2)nc2c1cnn2C	100µM	i	i	i
COc1nccnc1NC1CCN(C(=O)COc2ccc(C)cc2)CC1	28µM	i	i	i
COc1cc(C(=O)NCc2nc3ccccc3n2C)cc(OC)c1OC	i	nt	nt	nt
O=C(OCc1cccc(Br)c1)c1ccc(O)cc1	i	nt	nt	nt
O=C(NCc1cccs1)c1cc(-c2cccc(C(F)(F)F)c2)c2nncn2n1	50.1µM	?	?	i
COc1nc2nc(CCc3ccccc3)n(C)c2cc1-c1ccnc(C)c1	40µM	i	i	i
Cc1cc(C)cc(NC(=O)CN(C)S(=O)(=O)c2ccc3[nH]c4c(c3c2)CCCC4)c1	?	?	i	i
O=C(Cc1ccc(F)cc1)NC1CCN(c2ccc3nnc(-c4ccccc4)n3n2)C1 (stereo not drawn)	nt	nt	nt	i
O=C(CCc1nc2ccc(Cl)cc2[nH]1)N1CCc2nc3cc(-c4ccccc4)[nH]n3c(=O)c2C1	22µM	?	i	i
CNC(=O)CCn1ncc2cc(OCc3ccccc3-c3cc(F)ccc3OC)ccc21	i	?	?	i
CC(C)(CC(=O)O)CC(=O)N1C[C@@H]2C[C@H](C1)c1ccc(-c3cccc(C(F)(F)F)c3)c(=O)n1C2	28µM	i	i	i
CC(C)c1ccc(C(O)Cn2ccn3nc(-c4ccc(F)cc4)cc3c2=O)cc1 (stereo not drawn)	25µM	i	i	i
C=CCOc1c(OC)ccc2c1CN(Cc1ccco1)C(=O)CCN2CC(O)COc1ccc(OC)cc1 (stereo not drawn)	nt	nt	nt	i
COCCOc1ncccc1-c1noc([C@@H]2CCCN2Cc2ccc(C(=O)O)cc2)n1	?	i	i	i
CC(C)(C)C(=O)N1N=C(c2cccs2)CC1c1ccc2nccnc2c1 (stereo not drawn)	i	nt	nt	nt
COc1ccc(C(CC(=O)N(C)Cc2cnc3ccccn23)c2ccccc2)cc1 (stereo not drawn)	31.6µM	i	i	i
SMILES	KDM5B inhibitor	SNCA expr inhib	HEK293 viab	IP6K1 inhibitor
COC(=O)c1ccc(COC(=O)c2ccc(Cl)c(Cl)c2)cc1	i	nt	nt	nt
O=C(NC1CCCCC1)N1Cc2[nH]cnc2C[C@H]1c1nc(-c2cccc([N+](=O)[O-])c2)no1	4µM	i	i	i
COc1ccc2[nH]c(C[C@@H]3C[C@@H](C(C)C)[C@H](CNCc4cccnc4)C=C3C)nc2n1	i	?	i	i
COc1ncccc1-c1cc2[nH]ccc2c(C(=O)NCc2c(C)cc(C)[nH]c2=O)n1	i	i	?	i
Cc1ccc(C(=O)NCc2nnc3ccc(-c4ccccc4)nn23)c(C)c1	28µM	?	i	i
CNC(=O)c1cc(-c2ccccc2F)cc2c1OCCN2Cc1cccnc1	40µM	i	?	i
Cc1nn(-c2ccccc2)c(C)c1CN(C)S(=O)(=O)c1ccc(F)cc1	i	nt	nt	nt
O=C(Cc1cccc(F)c1)NCc1nnc2c(-c3nc(C4CC4)no3)cccn12	32µM	i	i	i
Cn1ccc2c(C(=O)NCCC(N)=O)nc(-c3ccccc3C(F)(F)F)cc21	i	i	i	i
COCc1ccc2c(c1)c(OC(C)(C)C(=O)NCCN(C)C)nn2Cc1ccccc1	32µM	i	i	i
O=C(NCC(=O)N1CCN(c2ccccn2)CC1)c1cncc(Br)c1	?	i	i	i

Assay outcomes deposited in PubChem BioAssay by National Center for Advancing Translational Sciences (NCATS).
